The campaign covered roughly 56,000 sequences. About 3,400 (6.1%) were called active. Rule as the data show it: active = GI50 up to about 1.1 µM and inactive = higher. These entries were drawn from the full list. Potency and affinity values are given separately.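 Values below derive from 48-hour exposures of cells grown in 96-well plates, with endpoints linearly interpolated between the two concentrations bracketing the appropriate inhibition level. Here, GI50 denotes the concentration required for 50% inhibition of growth.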
system: HOP-62; assay: NCI tumour cell line growth inhibition, 48 h

Row | Substance | GI50 [µM]
1 | cis-Bis[[(trimethylsilyl)methyl]amino]tetrachloroplatinum(IV), CHEMBL2146191 | 20.6
2 | [Bis(aminomethyl)diethylsilane]tetrachloroplatinum(IV), CHEMBL2146203 | 1.7
3 | mu-(1,7-nanodiamine-N,N')bis-(cis-aminedichloroplatimum (II)), CHEMBL2146215 | 7.64
4 | CISPLATIN, CHEMBL11359 | 1.82
5 | [Bis(aminomethyl)dimethylsilane]tetrachloroplatinum(IV), CHEMBL2146190 | 6.61
6 | [Bis(aminomethyl)tetramethylenesilane]tetrachloropaltinum(IV), CHEMBL2146189 | 6.32
7 | [Bis(aminomethyl)dimethylsilane]dichloroplatinum (II), CHEMBL2146201 | 35.3
8 | [Bis(aminomethyl)tetramethylenesilane]dichloropaltinum(II), CHEMBL2146205 | 39.7
9 | [Bis(aminomethyl)ethylmethylsilane]tetrachloroplatinum(IV), CHEMBL2146192 | 4.91
10 | [Bis(aminomethyl)pentamethylenesilane]tetrachloropaltinum(IV), CHEMBL2146204 | 1.55
11 | [Bis(aminomethyl)pentamethylenesilane]dichloropaltinum(II), CHEMBL2146202 | 2.33
